# Source: ChEMBL document CHEMBL3988442, “University of Dundee, Small-Polar-MMV Screening Library” (2021)
# Where “and” joins values, the source holds several entries; their conditions need not be identical. Equal entries are not always repeated. About 290 (0.85%) of roughly 34,000 compounds showed an effect of 50% or more. The sample holds strong results, similar compounds and a random draw of the others, so the mix is not that of the screen.
# Test system: Plasmodium falciparum
# Assay: Plasmodium falciparum sporozoite viability assay
# Format: functional, organism-based
# Design: scale not given: in the data most compounds retested in dose-response had high values
smiles,measurement,setting,value
Cc1ccsc1CNC(=O)c1ccc(N2CCNC2=O)cc1,Percent Effect,,-9.9%
CNc1cncc(C2CCCN2S(=O)(=O)c2ccccc2F)n1 (stereo not given),Percent Effect,,7.397%
Cc1ncsc1C(=O)NCc1ccnc(OCC(F)(F)F)c1,Percent Effect,,6.389%
O=C(C1CC1)N1CCc2nc(C3CCN(C(=O)C4CC4)C3)nc(O)c2C1 (stereo not given),Percent Effect,,2.355%
Cc1nc(COC[C@@]23CCC[C@@H]2CN(Cc2cnn(C)c2)C3)cs1,Percent Effect,,2.977%
CSc1cc2c(cc1NC(=O)NCC1CCOC1)OCCO2 (stereo not given),Percent Effect,10 mM as filed; unlikely as a test dose,105.7% and 100.9% and 97.86%
O=C1[C@H]2CN(C(=O)[C@H]3CCCO3)C[C@H]2CN1CC1CC1,Percent Effect,,2.539%
CC(=O)N1N=C(c2ccccc2)OC1C(=O)NCCc1ccc(O)cc1 (stereo not given),Percent Effect,,3.916%
CN1CCC(c2cccc(Cc3ccc(C(F)(F)F)cc3)n2)CC1,Percent Effect,,3.398%
COc1ccc(S(=O)(=O)NC(=O)COC2CCCCC2)cc1C,Percent Effect,,-5.465%
COC(=O)CSCc1noc(-c2ccc(C)cc2)n1,Percent Effect,10 mM as filed; unlikely as a test dose,97.51% and 95.63%
Cc1nc(C)n(C2CCCN(C(=O)CCOC(C)C)C2)n1 (stereo not given),Percent Effect,,5.53%
c1ccc(Oc2ccc(CNCC3CNc4ccnn4C3)cn2)cc1 (stereo not given),Percent Effect,,-2.407%
CC(C)(C)c1ncc(C(=O)NCCSc2ccccn2)c(O)n1,Percent Effect,10 mM as filed; unlikely as a test dose,98% and 98.19%
CC(C)COCCCNC(=O)NCC(O)c1cccc(F)c1 (stereo not given),Percent Effect,,2.496%
CN1CCN(C[C@@H]2OC[C@H]3CN(CCc4ccccc4)CC[C@H]32)CC1.O=C(O)C(F)(F)F.O=C(O)C(F)(F)F.O=C(O)C(F)(F)F,Percent Effect,,9.359%
Cc1cnn(CC2CCCN2CC(=O)Nc2nc(C)cs2)c1 (stereo not given),Percent Effect,,7.289%
c1ccc(-c2nc(CNC3CCc4ncnn4C3)cs2)cc1 (stereo not given),Percent Effect,,1.596%
Cc1nn(C)c(C)c1C1CCCN1c1ncnc2sccc12 (stereo not given),Percent Effect,,-0.7353%
Cc1cccnc1CNc1cc(N2CCCC2CO)ncn1 (stereo not given),Percent Effect,,-13.57%
Cc1ccc(Nc2nccc(C3CN(C(C)C)C3)n2)nc1,Percent Effect,,10.21%
Cl.NC[C@H]1CC[C@H](c2c(C(N)=O)sc3ccccc32)CC1,Percent Effect,,-7.353%
CCCc1cc(CNC(=O)C2CCOc3ccccc3C2)on1 (stereo not given),Percent Effect,,10.71%
CCc1nc(CN2CCCC(N(C)Cc3cnn(C)c3)C2)no1 (stereo not given),Percent Effect,,-6.257%
Cc1nc(CN2CCCC(NCc3nc4ccccc4s3)C2)no1 (stereo not given),Percent Effect,,12.82%
CSc1ccc(-c2nc(CN3CCC(NC(C)=O)CC3)c(C)o2)cc1,Percent Effect,10 mM as filed; unlikely as a test dose,0.03712% and -0.9585% and 6.229%
CCNCc1ccc(OCc2ccc3c(c2)OCCO3)cc1.Cl,Percent Effect,10 mM as filed; unlikely as a test dose,-24.62% and -4.131%
Cc1cccnc1C(Cc1ccsc1)NCc1cnc(N(C)C)nc1 (stereo not given),Percent Effect,,-1.422%
Cc1cc(C(=O)O)cc(S(=O)(=O)Nc2ccc3c(c2)OCCCO3)c1C,Percent Effect,10 mM as filed; unlikely as a test dose,3.546% and -0.5757% and 17.55%
C[C@H](NS(C)(=O)=O)C(=O)NCc1cc(-c2ccco2)n[nH]1,Percent Effect,,-6.52%
CN1CCC(c2cccc(-c3cccc(C(=O)O)c3)n2)CC1,Percent Effect,,10.86%
CCc1ncnc2c1CCN(S(=O)(=O)c1ccccc1)CC2,Percent Effect,,11.48%
Cc1cccc(NC(=O)c2nn(C3CCS(=O)(=O)C3)c3c2CCCC3)n1 (stereo not given),Percent Effect,10 mM as filed; unlikely as a test dose,27.72% and 25.15%
Cc1oc(C)c(C(=O)NCc2ccccc2CN(C)C)c1C,Percent Effect,,1.894%
COc1cccc(-c2cc(C3CCCNC3)ccn2)c1 (stereo not given),Percent Effect,,10.99%
CC(C)N1c2sc(-c3ccsc3)nc2CC1C(=O)NC1CCCC1 (stereo not given),Percent Effect,10 mM as filed; unlikely as a test dose,80.44% and 80.12%
COc1ccccc1OCCC(=O)N1CCCCC1c1nccs1 (stereo not given),Percent Effect,,-5.924%
Cc1c[nH]nc1C1CN(Cc2cnn(-c3ccccc3C(=O)O)c2)C1,Percent Effect,,-1.554%
O=S(=O)(C1CC1)N1CCC2(COCc3cnc(-c4cccnc4)nc32)C1 (stereo not given),Percent Effect,,9.968%
Cc1cnn(CC2CCCN2C(=O)c2cc3ccccc3c(=O)[nH]2)c1 (stereo not given),Percent Effect,,2.755%
Cc1ccc(-c2noc([C@@H]3Cc4nc[nH]c4CN3)n2)cc1,Percent Effect,10 mM as filed; unlikely as a test dose,79.76% and 77.83%
Cc1ccc(CNC2CCCN(Cc3noc(C4CC4)n3)C2)s1 (stereo not given),Percent Effect,,14.12%
COc1cc(CNCc2ccnc(N3CCCCC3)c2)cc(OC)c1,Percent Effect,,3.028%
OCC1CCCN1c1cc(NCc2ccccn2)ncn1 (stereo not given),Percent Effect,10 mM as filed; unlikely as a test dose,-21.68% and -23.27%
O=C(Cc1ccc2c(c1)CCO2)N1CCCC(n2cccn2)C1 (stereo not given),Percent Effect,10 mM as filed; unlikely as a test dose,-20.29% and -14.82% and -23.46%
O=C(CC1CC1)N1CCc2ncc(Cn3cncn3)n2CC1.O=C(O)C(F)(F)F,Percent Effect,,2.491%
O=C(c1cnccn1)N1CCN(Cc2csc(-c3ccccc3)n2)CC1,Percent Effect,,9.607%
O[C@H]1CN(c2nc(-c3ccccc3)no2)C[C@@H]1N1CCOCC1,Percent Effect,10 mM as filed; unlikely as a test dose,-27.06% and -32.72%
CCC(=O)N1CCC(Cc2ccccc2-c2cccc(C)c2)(C(N)=O)C1 (stereo not given),Percent Effect,,2.181%
COc1cccc(-c2noc(C3CCN(Cc4cn(C)nc4C)C3)n2)c1 (stereo not given),Percent Effect,10 mM as filed; unlikely as a test dose,82.7% and 74.22% and 69.73%
CC(C)(C)n1ncc2c(=O)n(CC(=O)NCCc3ccccc3)cnc21,Percent Effect,10 mM as filed; unlikely as a test dose,-2.076% and -3.898%
Cc1ncncc1-c1ccnc(NC(C)C)n1,Percent Effect,,-0.5927%
O[C@H]1CN(Cc2c[nH]nc2-c2ccccc2)CC[C@@]12CCCO2,Percent Effect,,16.42%
Cc1cnn(CC2CN(Cc3nc4ccccc4o3)CCO2)c1 (stereo not given),Percent Effect,,-0.5102%
CC1CN(CC(=O)Nc2nccs2)CCN1Cc1nccn1C (stereo not given),Percent Effect,,-1.162%
COc1ccc(CN(C)c2ccc(-c3nccn3C)nn2)cc1OC,Percent Effect,10 mM as filed; unlikely as a test dose,63.95% and 77.57%
CC(C)(C)n1ncc2c1CCCC2NCc1cccc(C(N)=O)c1 (stereo not given),Percent Effect,10 mM as filed; unlikely as a test dose,-6.583% and -14.2%
COc1cccc(-c2noc(C3CCN(CC4CCCCC4)C3)n2)c1.Cl (stereo not given),Percent Effect,10 mM as filed; unlikely as a test dose,-10.94% and -15.38% and -3.133%
Cc1noc(C)c1CC(=O)N[C@@H]1CC[C@@H](Oc2ccccc2)[C@@H]1O,Percent Effect,,3.978%
Cc1ncsc1CN(C)Cc1cc2c(cc1OC(F)F)OCO2,Percent Effect,10 mM as filed; unlikely as a test dose,74.26% and 62.83%
